Assay outcomes deposited in PubChem by National Center for Advancing Translational Sciences (NCATS).
Rows were chosen to be rich in hits. Some 19% of all compounds tested hit in one or more screens of this group.
HT1080 IDH1KD tx: qHTS for induction of synthetic lethality in tumor cells producing 2HG: qHTS for the HT-1080-IDH1KD cell line; Potency, µM (titrated, usually from 46.1 µM), without a hit: at the top dose activity, negative = toxicity, actives largely listed as cytotoxic; 360,000 compounds, 2% hits; HT-1080 IDH1 knockdown viability, ATP luminescence, 48 h;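 further: potency means the concentration at half of the fitted maximal effect; 0% = DMSO wells and -100% = cell-free medium wells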
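Cytotoxicity counter-line: IDH1KD HT-1080, 48 h, CellTiter-Glo. Curves classed by r2, magnitude and activity.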
HT1080NT lethal: qHTS for induction of synthetic lethality in tumor cells producing 2HG: qHTS for the HT-1080-NT fibrosarcoma cell line | HT-1080-NT fibrosarcoma viability, CellTiter-Glo ATP luminescence, 48 h | Potency, µM (series often up to 46.1 µM), without a hit: top-dose activity, negative = less viability, actives largely listed as cytotoxic | 360,000 compounds, 1.6% hits | AID 686970, 2013;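 further: NT is the 2HG producing partner of a matched IDH1 knockdown line; potency means the concentration at half of the fitted maximal effect; 0% = DMSO-treated cells and -100% = media-only wells without cells; nearly all actives have a fitted effect of over 55% in size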
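Toxicity toward the 2HG-producing NT line was scored as %Activity, normalised to DMSO and no-cell wells, from CellTiter-Glo luminescence after 48 hours' treatment.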
uPA generation: qHTS for Inhibitors of Cell Surface uPA Generation; cell surface uPA generation assay, qHTS; Potency, µM (top dose mostly 38.3 µM), without a hit: at the top dose activity change, negative = inhibition, actives largely listed as inhibitors; 330,000 compounds, 0.31% hits; AID 540303, 2011; active means well fitted inhibition curve with a large enough effect; inconclusive means small, poorly fitted or top-dose-only effect; inactive means no such curve, though single readings can be large or run the other way; tested in mouse RAW 264.7 cells; further: potency means the concentration at half of the fitted maximal effect; nearly all actives have a fitted effect of over 55% in size
DT40 TDP1 no CPT: qHTS for Inhibitors of human tyrosyl-DNA phosphodiesterase 1 (TDP1): qHTS in cells in absence of CPT; DT40 Tdp1-/- hTDP1 cells, no CPT, ATP luminescence, 48 h; Potency, µM (series often up to 46.2 µM), inactives show top-dose activity change, negative = growth inhibition, actives largely listed as inhibitors; 420,000 compounds, 15% hits; further: potency means the concentration at half of the fitted maximal effect; nearly all actives have a fitted effect of over 55% in size
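Seeded 400 DT40-hTDP1 cells/well (vehicle DMSO, no 20 nM CPT); pinned compounds; ≥48 hr at 37 °C; CellTiter-Glo luminescence as viability measure.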
IL-1B inflam inh: qHTS for Inhibitors of Inflammasome Signaling: IL-1-beta AlphaLISA Primary Screen; THP-1 LPS/ATP IL-1B secretion, AlphaLISA, 16 h; active compounds read low; AID 743279, 2014; 360,000 compounds, 4.7% hits; activity change, % at 57.5 µM; in the data active means activity change below about -50%; inconclusive means mostly about -30% to -49%
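THP-1 cells pretreated 1 hr with compounds (up to 57.5 uM final), then stimulated with LPS (250 ng/mL final) plus ATP (1.25 mM final); secreted IL-1B measured by AlphaLISA after 16 hr, decreased signal indicating inhibition.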
TDP1 cell CPT: qHTS for Inhibitors of human tyrosyl-DNA phosphodiesterase 1 (TDP1): qHTS in cells in presence of CPT | chicken DT40 Tdp1-/-;hTDP1 cells + 20 nM CPT, ATP luminescence, 48 h | Potency, µM (top dose mostly 46.2 µM), for the others: top-dose activity change, negative = growth inhibition, usual class: inhibitors | 420,000 compounds, 12% hits; further: potency means the concentration at half of the fitted maximal effect; nearly all actives have a fitted effect of over 55% in size
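Cell growth measured by CellTiter-Glo luminescence after a minimum 48 h, 37 C compound exposure with 20 nM CPT in Tdp1-knockout DT40 cells stably expressing hTDP1, seeded 400/well; qHTS titration format.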
* = called active by the depositor; ? = inconclusive; . = no result given; ! = not active in a repeat; [ ] = another dose, or the depositor's remark. Unless noted, the call rests on the fitted dose curve; in most records, active means well fitted curve in the direction sought with a large enough effect; inconclusive means small, poorly fitted or top-dose-only effect, or another doubt; inactive means no such curve, though single readings can be large; an effect the other way counts as inactive or inconclusive. Unless noted, on the % scale 0 is the no-effect control and ±100 the full control effect.

SMILES	HT1080 IDH1KD tx	HT1080NT lethal	uPA generation	DT40 TDP1 no CPT	IL-1B inflam inh	TDP1 cell CPT
O=C(Nc1ccc2c(c1)OCCO2)C(c1ccncc1)n1c(=O)c(-c2cc3ccccc3[nH]2)nc2ccccc21 (configuration not stated)	?	?	.	?	-19	?
CCC/C(=C1/c2ccccc2C(=O)N1c1ccccc1)c1ccc2[nH]ccc2c1	?	?	?	16µM*	49	16µM*
Cc1ccc(NC(=O)C2CCCN(c3nnc(C)c4c(C)n(-c5ccccc5)nc34)C2)c(Cl)c1 (configuration not stated)	.	.	.	3.3µM*	.	4.1µM*
CC(Oc1cccc(Cl)c1)C(=O)Nc1nc(-c2ccccn2)cs1 (configuration not stated)	-26%	?	-10%	5.2µM*	-101*	3.3µM*
Cc1c(C(=O)N2CCc3ccccc3C2)oc2ccc(S(=O)(=O)N3CCCCCC3)cc12	-5%	6%	-12%	18µM*	-14	23µM*
CCc1cccc(C)c1NC(=O)CN(C)S(=O)(=O)c1cccc2nsnc12	.	.	.	-27%	.	?
Cc1c(C(=O)Nc2ccc3nc(N4CCOCC4)sc3c2)oc2ccccc12	-11%	-10%	12%	?	0	26µM*
CN1CCC(CO)(Cc2ccccc2)CC1	18%	3%	10%	6%	11	20%
c1ccc(-c2nnc3oc(-c4cccs4)nn23)cc1	-2%	7%	.	12µM*	-104*	23µM*
CN(CC(=O)Nc1ccccc1Cl)C(=O)c1ccc(N2CCCCCC2)c([N+](=O)[O-])c1	0%	-5%[9.24 µM]	-2%	18µM*	?	23µM*
O=S(=O)(Nc1nc2ccccc2nc1-[n+]1cccc(N=C([O-])c2ccc(Cl)cc2)c1)c1ccccc1	2%	1%	-10%	?	-73*	?
C/C(=N\NC(=O)c1csc(C)c1C)c1ccco1	-2%	-9%	-7%	21µM*	-16	10µM*
COCCCNC(=O)CCCN1C(=O)CCn2nc(-c3cn(C)c4ccccc34)cc21	.	.	.	-20%	.	0%
Cc1cc(NC(=O)CC#N)n(-c2nc3ccccc3[nH]2)n1	3%	8%	-10%	?	8	?
Cc1cc(N2CCN(C)CC2)nc2ccc(NC(=S)N3CCN(c4ccccn4)CC3)cc12	?	16µM*	0%	?	?	-27%
C=Cc1ccc(CSc2nc(-c3ccccc3C)nc3c2Cc2c(CO)cnc(C)c2O3)cc1	.	.	.	21µM*	.	?
COc1ccc(C2=NOC(c3nnc(-c4ccccc4)o3)C2)cc1 (configuration not stated)	11%	-15%	21%	-1%	-7	4%
CCOc1ccc(N(C)S(=O)(=O)c2ccc(C)c(C(=O)NCCc3ccc(OC)cc3)c2)cc1	-3%	-15%	-5%	?	16	23µM*
Cc1ccc(-n2[nH]c(C)c(/C=N/c3ccccn3)c2=O)cc1	?	7.1µM*	?	?	36	?
COc1ccc(NC(=O)C(=O)NCC2CCCN2S(=O)(=O)c2ccc(C)cc2)cc1 (configuration not stated)	0.052µM*	0.21µM*	-12%	0.018µM*	58	0.0058µM*
O=[N+]([O-])c1ccc(N2CCN(c3ccccn3)CC2)c(Cl)c1	-13%	-20%	-12%	?	-59*	5%
O=C(CCc1ccccn1)NC1CCCc2c1cnn2-c1ccc(F)cc1F (configuration not stated)	-9%	-18%	5%	?	0	-25%
